Measured values from the supplement of paper PMC11732987, “Enantioselective OTUD7B fragment discovery through chemoproteomics screening and high-throughput optimisation” (Communications Chemistry, 2025).

What was measured:
Assay in all cases: log2 ratio of Biotin-Ahx-Ub-VS probe labelling (fragment/DMSO); higher = less target engagement (more negative = stronger competition), active = hit call of the paper (q ≤ 0.05, log2 ratio ≤ -1)
Settings in all cases: compound concentration: 200 uM; treatment time: 3 h
USP19 = target: T1, USP19 (UniProt O94966)
T1 sequence (whole entry): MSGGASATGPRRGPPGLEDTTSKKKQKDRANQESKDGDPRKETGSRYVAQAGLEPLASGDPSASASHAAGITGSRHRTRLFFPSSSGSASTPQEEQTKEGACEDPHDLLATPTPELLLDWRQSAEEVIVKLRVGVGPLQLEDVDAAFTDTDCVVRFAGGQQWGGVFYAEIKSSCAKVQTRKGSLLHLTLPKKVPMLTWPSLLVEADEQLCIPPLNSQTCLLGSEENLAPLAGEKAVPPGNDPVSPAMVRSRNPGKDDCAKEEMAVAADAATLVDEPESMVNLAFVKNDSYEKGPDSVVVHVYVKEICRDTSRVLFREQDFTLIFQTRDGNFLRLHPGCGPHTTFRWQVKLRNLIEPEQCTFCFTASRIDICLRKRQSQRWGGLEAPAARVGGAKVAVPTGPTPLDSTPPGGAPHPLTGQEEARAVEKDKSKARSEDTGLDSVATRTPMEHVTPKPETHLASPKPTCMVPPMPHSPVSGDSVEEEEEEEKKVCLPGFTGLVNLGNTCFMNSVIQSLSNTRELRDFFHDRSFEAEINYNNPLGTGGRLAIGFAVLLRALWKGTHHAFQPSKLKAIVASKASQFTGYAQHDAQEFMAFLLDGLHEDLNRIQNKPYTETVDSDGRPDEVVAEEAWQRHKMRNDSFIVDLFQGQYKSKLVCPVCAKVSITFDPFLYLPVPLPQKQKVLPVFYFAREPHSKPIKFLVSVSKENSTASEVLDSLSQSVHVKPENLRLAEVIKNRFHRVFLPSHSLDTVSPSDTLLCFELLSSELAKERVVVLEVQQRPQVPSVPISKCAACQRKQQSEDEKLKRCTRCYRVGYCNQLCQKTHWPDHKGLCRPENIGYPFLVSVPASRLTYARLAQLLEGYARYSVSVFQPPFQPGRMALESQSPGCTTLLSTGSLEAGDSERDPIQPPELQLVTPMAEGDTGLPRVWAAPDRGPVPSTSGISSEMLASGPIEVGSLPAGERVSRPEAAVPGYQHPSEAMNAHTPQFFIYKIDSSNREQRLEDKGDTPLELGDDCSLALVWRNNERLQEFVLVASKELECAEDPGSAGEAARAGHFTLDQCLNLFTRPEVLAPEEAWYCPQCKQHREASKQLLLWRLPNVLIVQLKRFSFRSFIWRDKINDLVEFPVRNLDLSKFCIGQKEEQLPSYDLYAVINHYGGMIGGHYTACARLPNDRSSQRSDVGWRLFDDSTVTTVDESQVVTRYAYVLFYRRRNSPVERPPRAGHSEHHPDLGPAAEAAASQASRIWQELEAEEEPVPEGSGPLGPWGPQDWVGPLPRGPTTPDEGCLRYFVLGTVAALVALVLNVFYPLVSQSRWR
In short: (§1)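 Triplicate samples of HEK293T lysate, 495 µg each, received fragment at 200 µM or vehicle for 3 h, followed by Biotin-Ahx-Ub-VS (0.5 µM final) for 1 h. After NeutrAvidin enrichment of labelled DUBs and LysC/trypsin digestion, peptides were run by diaPASEF LC-MS/MS. The values are average log2 fragment/vehicle ratios from global-median-normalised Spectronaut label-free quantities, tested by unpaired t-test on proteins having ≥2 unique peptides.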

USP24 = USP24 (UniProt Q9UPU5)
USP24, sequence (Q9UPU5 whole entry): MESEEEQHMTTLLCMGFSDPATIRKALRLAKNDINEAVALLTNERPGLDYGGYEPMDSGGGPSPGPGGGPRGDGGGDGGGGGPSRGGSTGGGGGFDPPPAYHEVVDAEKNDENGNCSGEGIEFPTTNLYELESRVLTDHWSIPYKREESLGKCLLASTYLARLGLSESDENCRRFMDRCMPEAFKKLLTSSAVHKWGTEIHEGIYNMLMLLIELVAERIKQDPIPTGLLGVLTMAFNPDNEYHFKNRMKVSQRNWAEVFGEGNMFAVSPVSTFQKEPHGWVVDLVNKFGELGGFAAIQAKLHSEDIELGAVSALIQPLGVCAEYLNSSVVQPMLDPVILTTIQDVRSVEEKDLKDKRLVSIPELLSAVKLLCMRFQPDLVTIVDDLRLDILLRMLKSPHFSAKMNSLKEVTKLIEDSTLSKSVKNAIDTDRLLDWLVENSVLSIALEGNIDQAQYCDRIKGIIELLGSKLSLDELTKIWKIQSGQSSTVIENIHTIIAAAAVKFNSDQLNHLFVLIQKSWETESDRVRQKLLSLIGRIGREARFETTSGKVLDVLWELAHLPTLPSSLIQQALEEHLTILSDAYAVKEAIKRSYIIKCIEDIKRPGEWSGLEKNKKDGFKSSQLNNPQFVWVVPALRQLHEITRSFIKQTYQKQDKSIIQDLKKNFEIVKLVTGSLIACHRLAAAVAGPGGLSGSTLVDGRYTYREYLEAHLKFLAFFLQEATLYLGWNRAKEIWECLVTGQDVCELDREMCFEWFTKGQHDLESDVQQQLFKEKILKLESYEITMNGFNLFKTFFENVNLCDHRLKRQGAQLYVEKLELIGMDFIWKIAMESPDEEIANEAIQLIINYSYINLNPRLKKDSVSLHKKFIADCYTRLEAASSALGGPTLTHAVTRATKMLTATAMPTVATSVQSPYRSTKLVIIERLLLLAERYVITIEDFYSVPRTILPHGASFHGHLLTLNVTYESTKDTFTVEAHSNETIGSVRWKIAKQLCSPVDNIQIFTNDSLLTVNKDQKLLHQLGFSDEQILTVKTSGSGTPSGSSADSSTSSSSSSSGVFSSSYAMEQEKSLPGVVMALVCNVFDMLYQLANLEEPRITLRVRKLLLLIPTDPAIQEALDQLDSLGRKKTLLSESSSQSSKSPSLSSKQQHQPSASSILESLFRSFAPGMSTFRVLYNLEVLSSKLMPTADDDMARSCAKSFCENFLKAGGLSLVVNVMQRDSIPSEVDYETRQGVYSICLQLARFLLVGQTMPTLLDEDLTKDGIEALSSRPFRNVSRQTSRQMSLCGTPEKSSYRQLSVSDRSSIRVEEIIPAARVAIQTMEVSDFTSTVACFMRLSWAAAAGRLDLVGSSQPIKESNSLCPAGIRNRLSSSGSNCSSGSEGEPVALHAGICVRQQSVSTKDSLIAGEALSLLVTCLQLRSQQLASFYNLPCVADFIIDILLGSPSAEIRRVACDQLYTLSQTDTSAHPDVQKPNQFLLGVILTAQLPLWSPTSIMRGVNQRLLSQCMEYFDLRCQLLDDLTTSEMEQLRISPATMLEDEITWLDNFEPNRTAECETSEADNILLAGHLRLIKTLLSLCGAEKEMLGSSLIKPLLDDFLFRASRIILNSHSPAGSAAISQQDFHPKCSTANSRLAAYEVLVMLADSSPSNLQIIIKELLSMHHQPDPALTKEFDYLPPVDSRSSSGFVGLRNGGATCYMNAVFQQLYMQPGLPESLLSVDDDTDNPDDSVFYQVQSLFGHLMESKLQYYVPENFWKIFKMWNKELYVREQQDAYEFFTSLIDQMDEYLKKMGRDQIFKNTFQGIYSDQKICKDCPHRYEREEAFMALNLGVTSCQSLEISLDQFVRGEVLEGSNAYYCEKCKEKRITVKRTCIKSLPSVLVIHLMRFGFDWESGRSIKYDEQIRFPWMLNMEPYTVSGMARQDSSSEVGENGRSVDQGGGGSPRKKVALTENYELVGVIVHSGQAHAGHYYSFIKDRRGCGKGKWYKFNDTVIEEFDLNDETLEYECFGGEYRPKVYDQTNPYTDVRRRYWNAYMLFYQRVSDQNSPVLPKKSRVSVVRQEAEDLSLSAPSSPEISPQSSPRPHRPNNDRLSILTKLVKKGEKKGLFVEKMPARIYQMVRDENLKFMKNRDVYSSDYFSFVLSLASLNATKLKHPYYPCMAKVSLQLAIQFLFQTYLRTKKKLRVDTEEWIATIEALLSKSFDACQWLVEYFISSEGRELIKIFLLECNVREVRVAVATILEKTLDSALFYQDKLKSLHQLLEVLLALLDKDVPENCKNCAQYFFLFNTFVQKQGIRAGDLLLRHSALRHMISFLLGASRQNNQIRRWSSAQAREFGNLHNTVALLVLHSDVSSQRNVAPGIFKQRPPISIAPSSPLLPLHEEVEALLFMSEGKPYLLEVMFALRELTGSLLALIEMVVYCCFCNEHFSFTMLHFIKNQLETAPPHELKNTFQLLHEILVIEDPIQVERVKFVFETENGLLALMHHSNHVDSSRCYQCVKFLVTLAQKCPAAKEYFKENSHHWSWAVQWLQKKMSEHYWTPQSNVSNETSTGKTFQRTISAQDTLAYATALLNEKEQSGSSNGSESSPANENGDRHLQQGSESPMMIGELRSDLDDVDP
In short: as §1

USP25 = target: T2, USP25 (UniProt Q9UHP3)
T2 sequence (whole entry): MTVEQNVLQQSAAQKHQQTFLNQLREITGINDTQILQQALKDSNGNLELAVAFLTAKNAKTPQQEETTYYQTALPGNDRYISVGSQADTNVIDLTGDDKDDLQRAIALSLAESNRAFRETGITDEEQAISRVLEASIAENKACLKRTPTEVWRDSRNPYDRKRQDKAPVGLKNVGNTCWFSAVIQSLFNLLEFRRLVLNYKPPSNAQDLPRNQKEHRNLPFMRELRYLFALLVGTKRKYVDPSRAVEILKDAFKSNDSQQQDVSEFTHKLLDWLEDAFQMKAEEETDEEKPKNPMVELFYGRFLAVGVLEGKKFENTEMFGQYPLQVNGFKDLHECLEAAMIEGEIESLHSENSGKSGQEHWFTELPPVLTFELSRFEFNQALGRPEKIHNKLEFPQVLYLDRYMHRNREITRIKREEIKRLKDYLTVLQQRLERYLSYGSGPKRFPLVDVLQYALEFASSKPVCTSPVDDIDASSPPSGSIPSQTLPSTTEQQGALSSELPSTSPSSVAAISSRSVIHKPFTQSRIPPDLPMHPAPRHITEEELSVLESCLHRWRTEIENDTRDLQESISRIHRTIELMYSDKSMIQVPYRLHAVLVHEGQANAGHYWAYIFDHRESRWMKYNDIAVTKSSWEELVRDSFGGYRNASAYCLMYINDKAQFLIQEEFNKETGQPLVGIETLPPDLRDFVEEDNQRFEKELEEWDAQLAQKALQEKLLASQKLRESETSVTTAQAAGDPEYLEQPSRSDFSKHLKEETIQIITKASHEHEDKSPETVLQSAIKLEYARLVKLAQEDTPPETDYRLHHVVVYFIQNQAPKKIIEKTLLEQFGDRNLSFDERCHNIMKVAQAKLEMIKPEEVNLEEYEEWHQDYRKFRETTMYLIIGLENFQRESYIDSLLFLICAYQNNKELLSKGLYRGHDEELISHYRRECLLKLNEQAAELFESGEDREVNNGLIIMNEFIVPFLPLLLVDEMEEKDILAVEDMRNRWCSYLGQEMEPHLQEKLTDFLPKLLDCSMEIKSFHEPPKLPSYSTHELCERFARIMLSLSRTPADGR
In short: as §1

USP28 = target: T3, USP28 (UniProt Q96RU2)
T3 sequence (whole entry): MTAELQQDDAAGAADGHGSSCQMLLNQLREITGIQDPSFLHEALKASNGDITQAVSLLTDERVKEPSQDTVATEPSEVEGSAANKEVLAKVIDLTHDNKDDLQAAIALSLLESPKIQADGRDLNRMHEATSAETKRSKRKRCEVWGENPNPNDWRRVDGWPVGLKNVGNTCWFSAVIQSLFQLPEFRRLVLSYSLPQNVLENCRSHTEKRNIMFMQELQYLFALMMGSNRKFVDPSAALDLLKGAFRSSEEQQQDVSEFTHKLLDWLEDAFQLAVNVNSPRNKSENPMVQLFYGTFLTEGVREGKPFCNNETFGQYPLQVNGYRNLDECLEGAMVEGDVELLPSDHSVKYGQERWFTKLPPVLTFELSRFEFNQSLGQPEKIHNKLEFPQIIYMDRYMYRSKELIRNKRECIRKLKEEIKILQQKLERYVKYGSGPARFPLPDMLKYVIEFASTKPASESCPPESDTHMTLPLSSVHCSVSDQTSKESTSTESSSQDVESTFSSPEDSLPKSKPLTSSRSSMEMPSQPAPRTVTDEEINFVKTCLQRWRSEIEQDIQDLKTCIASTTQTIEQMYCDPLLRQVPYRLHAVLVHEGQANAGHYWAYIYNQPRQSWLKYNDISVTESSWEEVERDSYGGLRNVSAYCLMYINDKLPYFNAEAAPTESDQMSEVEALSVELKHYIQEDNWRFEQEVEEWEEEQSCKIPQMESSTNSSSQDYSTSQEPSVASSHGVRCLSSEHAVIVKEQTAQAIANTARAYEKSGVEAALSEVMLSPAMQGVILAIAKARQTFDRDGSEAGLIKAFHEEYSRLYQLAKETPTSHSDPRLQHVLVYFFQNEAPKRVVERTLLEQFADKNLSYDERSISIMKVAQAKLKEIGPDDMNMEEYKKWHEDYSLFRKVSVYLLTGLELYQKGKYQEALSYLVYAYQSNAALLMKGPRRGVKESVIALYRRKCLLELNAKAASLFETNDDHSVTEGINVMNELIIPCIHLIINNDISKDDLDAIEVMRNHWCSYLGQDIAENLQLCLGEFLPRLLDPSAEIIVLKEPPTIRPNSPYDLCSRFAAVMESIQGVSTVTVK
In short: as §1

Measured: log2 ratio of Biotin-Ahx-Ub-VS probe labelling

COc1ccc(CN(C)C(=O)CCl)cc1
inactive: USP19 -0.211 | USP24 -0.564 | USP25 -0.245 | USP28 -0.499
